High-throughput results deposited in PubChem by several laboratories.
The list is not random: actives were taken first. Their share in the collection is about 4.7%.
VHR inh abs – blocks human VHR1 dual specificity phosphatase | P51452 | recombinant VHR phosphatase, pNPP absorbance | inhibition, % at 13.3 µM | actives 0.52% (n = 290,000); in the data active = inhibition above about 50%
Target sequence (P51452 whole entry, looked up): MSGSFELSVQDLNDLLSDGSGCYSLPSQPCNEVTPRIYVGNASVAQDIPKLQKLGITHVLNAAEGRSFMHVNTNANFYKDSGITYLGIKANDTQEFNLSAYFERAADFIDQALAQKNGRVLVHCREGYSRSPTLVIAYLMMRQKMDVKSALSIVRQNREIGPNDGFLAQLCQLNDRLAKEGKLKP
SARS 3CLpro inh – SARS-CoV 3CLpro protease inhibition. recombinant SARS-CoV 3CLpro, quenched FRET peptide cleavage. inhibition, % at 6 µM. actives 0.14% (n = 290,000). AID 1706; in the data active = inhibition above about 12%
CCHFV vOTU inh – blocks the CCHF virus ovarian tumor domain protease | CCHFV vOTU protease, Pep-AMC fluorescence | inhibition, % at 11.5 µM | actives 0.55% (n = 370,000) | AID 651958; note: 0% = vehicle wells with enzyme and 100% = no enzyme wells
RecA intein inh – blocks M. tuberculosis RecA intein splicing. P9WHJ3. cell-free RecA intein splicing, fluorescence. inhibition, % (test concentration not listed). actives 0.75% (n = 290,000); in the data active = inhibition above about 30%;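 note: 0% = vehicle wells and 100% = reference inhibitor control wells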
GDH-TPI inh – counter-screen for M. tuberculosis FBA inhibitors: GDH-TPI coupled enzymes; GDH-TPI coupled enzyme counterscreen, NADH absorbance; actives 1.2% (n = 360,000); inhibition, % at 4.8 µM;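 note: 0% = DMSO wells and 100% = wells lacking the enzyme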
FBA Mtb inh – inhibits M. tuberculosis FBA enzyme | purified M. tuberculosis FBA, fluorescence read-out | inhibition, % at 1 µM | P9WQA3 | AID 588726 | actives 2.3% (n = 360,000); in the data active = inhibition above about 27%;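 note: 0% = vehicle and 100% = reference inhibitor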
Target sequence (P9WQA3 whole entry, looked up): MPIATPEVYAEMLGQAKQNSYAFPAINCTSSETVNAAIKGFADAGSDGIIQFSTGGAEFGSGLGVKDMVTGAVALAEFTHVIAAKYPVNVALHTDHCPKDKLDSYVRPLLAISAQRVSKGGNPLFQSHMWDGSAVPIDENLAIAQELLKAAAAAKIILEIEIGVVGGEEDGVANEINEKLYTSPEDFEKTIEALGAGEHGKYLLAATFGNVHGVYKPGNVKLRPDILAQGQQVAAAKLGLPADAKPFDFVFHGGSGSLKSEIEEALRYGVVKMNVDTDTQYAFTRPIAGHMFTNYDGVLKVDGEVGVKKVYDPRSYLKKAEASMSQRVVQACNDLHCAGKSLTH
* marks the source's active call; other numbers are inactive results; i = inactive; · = no result shown; + = active, no number. Cut-off read from the data, not from the text of the source, unless noted: active = inhibition above about 30%; inactive = the rest.

SMILES | VHR inh abs | SARS 3CLpro inh | CCHFV vOTU inh | RecA intein inh | GDH-TPI inh | FBA Mtb inh
CC(C)C[C@H](NC(=O)c1nc[nH]c1C(=O)NCC(=O)OCc1ccccc1)C(=O)OC(C)(C)C | -10 | 11 | 24 | -2 | 4 | 1
O=C(O)CSc1nc(-c2cccs2)cc(C(F)(F)F)n1 | 14 | 1 | 3 | · | 10 | -1
O=[N+]([O-])c1ccccc1S(=O)(=O)N1CCCc2ccccc21 | 18 | 6 | 6 | · | 17 | 1
Cn1c(N/N=C2\CCCc3ccccc32)nc2c1c(=O)n(Cc1ccc(F)cc1)c(=O)n2C | 60* | 2 | -6 | 1 | 4 | 5
Cc1ccn(C(=O)c2cc3cc(Cl)ccc3oc2=O)n1 | 0 | 0 | -9 | -2 | 9 | 3
COc1cc(OC)cc(C(=O)N2CCN(C3CCCCC3)CC2)c1 | 13 | -6 | -10 | · | 9 | 0
CCC1Sc2ccc(S(=O)(=O)CCC(=O)Nc3cc(C)ccn3)cc2NC1=O (stereo unspecified) | -14 | -3 | 9 | 0 | 8 | -2
COc1ccc(/C=C2\SC(N3CCCCC3)=NC2=O)cc1 | 24 | 1 | 8 | -1 | 47* | 2
Cc1ccc(S(=O)(=O)N2CCN(C(=O)CSc3nc(N)cc(=O)[nH]3)CC2)c(C)c1 | 18 | 4 | -9 | 0 | 4 | 0
COc1ccccc1NS(=O)(=O)c1cc(N)ccc1N1CCCC1 | · | · | -16 | · | 5 | 2
Cc1ccc2nc(N3C(=O)CNC3=S)sc2c1 | 10 | 1 | -1 | 1 | 21 | -1
Cc1ccc(NC(=S)NNC(=O)CSc2nc3sc4c(c3c(=O)n2-c2ccccc2)CCCC4)cc1 | · | · | 22 | · | · | ·
COc1ccc(NC(=O)C2(C)Cc3c(-c4cccc(C(N)=O)c4)ccnc3O2)cn1 (stereo unspecified) | · | · | -10 | · | -5 | -1
CCN(CC)c1ccc2c(O)cc(=O)oc2c1 | 15 | 3 | -16 | -2 | 23 | 22
CCCCc1nc(C(N)=O)c2[nH]c(=O)n(-c3ccccc3F)c2n1 | 11 | -4 | · | 2 | 5 | 136*
Cc1cc(Nc2ccc3c(c2)OCCO3)c2ccccc2n1 | -4 | -2 | 8 | 1 | 15 | -2
Cc1ccc(/C=C2/SC(=S)N(c3ccc(S(=O)(=O)Nc4nccs4)cc3)C2=O)cc1 | 29 | 4 | 14 | 3 | 39* | 2
COc1ccc(C(=O)N/C(=C/c2cccs2)C(=O)N2CCN(C)CC2)cc1 | · | · | 2 | · | 15 | 4
COC(=O)CN(C)C(=O)c1ccc2nc(Cc3cccc(Cl)c3)oc2c1 | 14 | -1 | -1 | -1 | -1 | 0
CS/C(=C\[N+](=O)[O-])Nc1ccc(Cl)cc1 | 14 | -1 | -4 | 42* | 12 | 3
COC(=O)c1cc(-c2c(C)oc3cc(OC(C)C)ccc3c2=O)c(C)o1 | 4 | 2 | -2 | 5 | 10 | 0
CCOC(=O)c1c(-c2ccccc2)oc2ccc(OCC(=O)NNC(=O)CCC(=O)O)cc12 | 20 | -2 | -75 | 1 | 8 | 122*
CC(=O)N[C@@H](Cc1c[nH]c2ccccc12)C(=O)OCc1cc(C(F)(F)F)cc(C(F)(F)F)c1 | · | · | 9 | · | 3 | 4
COCCCNC(=O)CSc1nc2ccccc2c(=O)n1CCc1ccc(S(N)(=O)=O)cc1 | 2 | 0 | 10 | 0 | 0 | 32*
COc1cc(/C=N/NC(=O)c2ccc(Cl)c(S(N)(=O)=O)c2)ccc1OCC(N)=O | 31 | 1 | 13 | 0 | 43* | 4
SMILES | VHR inh abs | SARS 3CLpro inh | CCHFV vOTU inh | RecA intein inh | GDH-TPI inh | FBA Mtb inh
O=C(c1ccc(N2C(=O)C3C4CC(C(Br)C4Br)C3C2=O)cc1)N1CCCCC1 (stereo unspecified) | 37 | 3 | -7 | -1 | -10 | 2
CC(C)OCCCn1c(=O)c2ccccc2n2c(CCC(=O)NC3CCN(Cc4ccccc4)CC3)nnc12 | 53* | 6 | 3 | 1 | -2 | 4
CCCCNC(=O)c1cc2c(=O)n3cccc(C)c3nc2n(Cc2ccccc2)c1=N | -20 | -3 | -81 | i | 1 | 150*
Cc1ccc(-c2[nH]nc3c2C(c2ccoc2)C(C#N)=C(N)O3)cc1C (stereo unspecified) | -11 | -3 | · | 92* | -1 | -2
Cn1cc(/C=N\NC(=O)c2cccs2)c2ccccc21 | 19 | 0 | 17 | -2 | 32* | 0
CCCCCCOC(=O)c1ccccc1NC(=O)/C=C/C(=O)O | -7 | 0 | 15 | 67* | 8 | 6
O=C(O)c1nc(Cl)c(Cl)c(N/N=C/c2ccccc2C(F)(F)F)c1Cl | 5 | 4 | 23 | 5 | 31* | -2
COc1ccc(C2CC(c3ccccc3C(F)(F)F)=NN2c2ccc(S(N)(=O)=O)cc2)cc1 (stereo unspecified) | · | · | -192 | · | -10 | +
Cc1ccsc1/C=N/Nc1nc2ccccc2[nH]1 | 23 | 0 | 18 | 2 | 32* | 5
O=C1/C(=C/c2ccccc2F)SC(=S)N1CC(=O)N1CCCCC1c1cccnc1 (stereo unspecified) | 6 | 2 | 17 | 32* | 18 | 4
Nc1c(-c2ccc(F)c(F)c2)nc2ncccn12 | · | · | 13 | · | · | ·
COc1ccc(S(=O)(=O)N2c3ccccc3OCC2C)cc1 (stereo unspecified) | 13 | -3 | 3 | 5 | 1 | 0
O=C(c1ccco1)N1CCN(c2ccc([N+](=O)[O-])cn2)CC1 | 18 | -4 | 12 | 1 | 31* | 3
Cc1nn(-c2ccccc2)c2sc(C(=O)NCCc3ccccc3)cc12 | · | · | 3 | · | · | ·
OCc1ccc(-c2cccc3nccn23)cc1 | · | · | -125 | · | 13 | +
COc1cccc(Cn2cc(COC(=O)N(C)Cc3ccccc3)nn2)c1 | · | · | -10 | · | · | ·
COc1ccccc1C1C=C(c2ccc(Cl)cc2)Nc2nc(NS(C)(=O)=O)nn21 (stereo unspecified) | -4 | 2 | · | -99 | · | ·
COC(=O)Cc1nnc(SCC(=O)Nc2ccccc2)c2ccccc12 | -4 | 1 | 5 | 2 | -3 | 1
O=C(CCn1cnc2ccccc21)N/N=C/C=C/c1ccccc1 | 4 | -2 | -8 | 3 | 21 | 2
CC(OC(=O)CNC(=O)c1ccco1)C(=O)N(C)c1ccccc1 (stereo unspecified) | 9 | -3 | 11 | -1 | 1 | 1
Cc1csc(NC(=O)/C=C/c2ccco2)n1 | 8 | 3 | -8 | 2 | 33* | -4
N=C1C(c2nc3ccccc3c(=O)[nH]2)=C(O)CN1c1ccccc1 | 16 | 1 | · | · | · | ·
O=C(N/N=C/c1ccc2c(c1)OCO2)/C(=C/c1ccc2c(c1)OCO2)NC(=O)c1ccccc1 | 10 | 3 | 6 | -1 | 55* | 0
COc1cc(/C=N/Nc2ncc(C(F)(F)F)cc2Cl)cc(OC)c1OC | 18 | -4 | 8 | -4 | 32* | -3
COc1ccc(N2CCN(CCNC(=O)c3c(C)cc(=O)oc3C)CC2)cc1 | 35 | -5 | -2 | -3 | 40* | 2
CCOC(=O)[C@@]12CCC3=C1N(CCC3)C(=O)[C@H](CC(=O)NCc1cccs1)C2 | · | · | -1 | · | · | ·
